Values joined by “and” are separate entries in the source; they are usually repeats but may differ in a detail not shown here. Equal entries are not always repeated. Results filed as inconclusive are left out. Entries that show only a call come without a potency. Active and inactive are the calls of the source. Calls follow the shape of the dose curve; as a rule, active = well fitted cell-killing curve with a large enough effect; inconclusive = small, poorly fitted or top-dose-only effect; inactive = no such curve, though single readings can be large or run the other way.
Test: qHTS of pediatric cancer cell lines to identify multiple opportunities for drug repurposing: Primary screen for SK-N-SH cells (AID 1347098); also: nearly all actives have a fitted effect of over 65% in size
Settings: SK-N-SH viability, CellTiter-Glo luminescence, 48 h; series mostly up to 57 µM
Outline: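 Cells (500-1,000/well) rested 5 h, then received compounds for 48 h; metabolically active cells were measured by CellTiter-Glo luminescence. Final concentrations spanned up to 46 µM (MIPE, 11-point) or 0.59 nM-46 µM (NPC, 8-point) in primary screens, 11-point in follow-ups.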
Potency is read from the fitted curve at half-maximal effect.

Structure (SMILES) | Potency
CS(=O)(=O)Nc1ccc([N+](=O)[O-])cc1Oc1ccccc1 | inactive
CS(=O)(=O)CCNCc1ccc(-c2ccc3ncnc(Nc4ccc(OCc5cccc(F)c5)c(Cl)c4)c3c2)o1 | 9.7 µM (active)
CC(C(=O)O)c1cccc(C(=O)c2ccccc2)c1 (configuration not stated) | inactive
Cn1c(=O)c2c(ncn2C)n(C)c1=O | inactive
CC(C)NCC(O)c1ccc(O)c(O)c1 (configuration not stated) | inactive
Nc1nnc(-c2cccc(Cl)c2Cl)c(N)n1 | inactive
Clc1ccccc1C(c1ccccc1)(c1ccccc1)n1ccnc1 | inactive
CC(=O)OCC(CCn1cnc2cnc(N)nc21)COC(C)=O | inactive
CN(Cc1cnc2nc(N)nc(N)c2n1)c1ccc(C(=O)N[C@@H](CCC(=O)O)C(=O)O)cc1 | inactive
CC(C)C(=O)Nc1ccc([N+](=O)[O-])c(C(F)(F)F)c1 | 12.1 µM (active)
CN1CCN(CCCN2c3ccccc3Sc3ccc(Cl)cc32)CC1 | 24.4 µM (active)
CC[C@@]1(O)C(=O)OCc2c1cc1n(c2=O)Cc2cc3c(CN(C)C)c(O)ccc3nc2-1 | 344 nM (active) and 1.71 µM (active)
COc1ccc(CCN(C)CCCC(C#N)(c2ccc(OC)c(OC)c2)C(C)C)cc1OC (configuration not stated) | inactive
CC1(CN2CCC(n3c(=O)[nH]c4ccccc43)CC2)OCc2ccccc2-n2cccc21 (configuration not stated) | 24.4 µM (active)
Cc1cnc(C(=O)NCCc2ccc(S(=O)(=O)NC(=O)NC3CCCCC3)cc2)cn1 | inactive
CCOC(=O)Nc1ccc(NCc2ccc(F)cc2)nc1N | inactive
COc1cc2nc(N3CCN(C(=O)C4COc5ccccc5O4)CC3)nc(N)c2cc1OC (configuration not stated) | 19.2 µM (active)

From PubChem BioAssay (NCATS)
